High-throughput results: PubChem, National Center for Advancing Translational Sciences (NCATS)
Rows were chosen to be rich in hits. Some 20% of all compounds tested hit in one or more screens of this group.
CHX counter = affects cycloheximide protein synthesis inhibition readout, counter-screen. max response, %. AID 2314. cell reporter, cycloheximide protein synthesis inhibition counterscreen. 300,000 compounds, 12% hits; in the data active = max response mostly above about 13%, no sharp cut-off; inactive = mostly below about 14%; note: read at 38.3 µM for the half of the compounds with a filed dose; 0% is about no effect
HCMV antiviral = blocks human cytomegalovirus replication. 410,000 compounds, 4.5% hits. HFF cells, HCMV-luciferase reporter, 72 h; hits give low values. activity change, negative = inhibition, % at 57.5 µM. AID 1259415; in the data active = activity change below about -60%; inconclusive = no clear call, values can overlap the other calls; inactive = above about -39%; note: % is set by controls: 0 for no effect and ±100 for the full control effect
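Two-dose cell screen: HFF monolayers treated with compounds and infected with luciferase-expressing HCMV at 1 PFU/cell, 72 h at 37C, then lysed for luciferase measurement.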
Pf growth 96h = P. falciparum growth inhibition at 96 hours; 320,000 compounds, 6.9% hits; P. falciparum luciferase reporter growth, 96 h; Potency, µM (titrated, usually from 28.7 µM), without a hit: at the highest dose activity change, negative = inhibition, hits mostly inhibitors; note: potency is the fitted concentration of half-maximal effect; % is set by controls: 0 for no effect and ±100 for the full control effect
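Compounds incubated with erythrocytes infected by luciferase-expressing P. falciparum (2% hematocrit, 0.05% parasitemia final) for 96 hours, 37 C in 5% CO2. Growth inhibition scored as decreased luciferase luminescence.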
Pf growth 48h = inhibits P. falciparum growth in the first generation, 48 h. P. falciparum luciferase growth in erythrocytes, 48 h. Potency, µM (highest dose often 28.7 µM), without a hit: at the highest dose activity change, negative = inhibition, hits mostly inhibitors. 310,000 compounds, 5.9% hits. AID 504832; note: potency is the fitted concentration of half-maximal effect; % is set by controls: 0 for no effect and ±100 for the full control effect
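Compounds are pin-transferred into medium, infected erythrocytes (2% hematocrit, 0.1% parasitemia final) are added, and plates sit one parasite generation at 37 C in 5% CO2. Detection reagent is then added and luminescence measured.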
Shiga inhibitor = Shiga toxin inhibition. Vero cells, Shiga toxin protein synthesis inhibition reporter. inhibition, % at 38.7 µM. 290,000 compounds, 9.2% hits; in the data active = inhibition mostly above about 28%, no sharp cut-off; inactive = mostly below about 43%; note: 0% is about no effect
* marks the source's active call; other numbers are inactive results; ? = inconclusive; nt = not tested or not shown. Unless noted, calls come from the whole dose curve; as a rule, active = well fitted inhibition curve with a large enough effect; inconclusive = small, poorly fitted or top-dose-only effect, or another doubt; inactive = no such curve, though single readings can be large or run the other way.

SMILES | CHX counter | HCMV antiviral | Pf growth 96h | Pf growth 48h | Shiga inhibitor
COc1ccccc1NC(=O)N1CCN(C(=O)Nc2ccccc2OC)CC1 | -2 | -31 | 32% | -14% | -3
CC(=O)Cn1ncc(N2CCCCC2)c(Cl)c1=O | 21* | 11 | 45% | 40% | 47
Cc1nc(-c2ccccc2)nc(-c2ccccc2)n1 | nt | 35 | 60% | 9% | nt
O=S(=O)(c1ccc(OCC(O)CN2CCN(c3ccc(F)cc3)CC2)cc1)N1CCOCC1 (configuration not stated) | -1 | -16 | 9.3µM* | 0% | 1
Cc1ccc(CN(C)C(=O)c2c(C)nn(-c3ccccc3)c2C)cc1 | -9 | -25 | -22% | -14% | 2
CCN(CC)S(=O)(=O)c1ccc(N/N=C/c2cccnc2)nc1 | 4 | -23 | -8% | ? | -2
CC(=O)Nc1ccc(Nc2ccc3cc(S(=O)(=O)N4CCCCC4)ccc3n2)cc1 | nt | -5 | nt | nt | nt
Cc1ccc(-c2nc(Nc3cccc(C)c3)sc2CC(=O)O)cc1 | 27* | 54 | -1% | 50% | 55*
O=C(Nc1ccc2c(c1)OCO2)C1CC(=O)N(c2ccccc2)C1 (configuration not stated) | -1 | 9 | 3% | 15% | -5
COc1ccc(/C=C/C(=O)NC(=S)NNC(=O)c2cccnc2)cc1 | -1 | 10 | ? | 21% | -14
O=C(/C=C/c1ccc(F)cc1)NCCC1=CCCCC1 | 33* | -23 | 0% | 21% | 117*
O=C1NC(=O)c2cc(NC(=O)c3cccc4ccccc34)ccc21 | -3 | -85* | 15% | 33% | -4
N#Cc1nc(-c2ccc(COc3ccccc3)o2)oc1NCc1cccnc1 | nt | -14 | nt | nt | nt
CCOC(=O)c1c(NC(=O)CSc2nnnn2C)sc(C)c1-c1ccc(C)cc1 | 16* | ? | 2.3µM* | 8.3µM* | -16
Cc1ccc2cc3cc(C(=O)N(C)c4ccccc4C)oc3nc2c1 | nt | 9 | nt | nt | nt
COc1ccc2c(c1)O/C(=C\c1sccc1C)C2=O | 24* | 41 | 81% | -72% | 123
Cc1cc(C(=O)Nc2c(C)nc3ccccn3c2=O)ccc1[N+](=O)[O-] | nt | 14 | nt | nt | nt
Cn1c2ccsc2c2cnn(Cc3ccccc3F)c(=O)c21 | 4 | nt | nt | nt | 59
O=C(Nc1cccc(-c2cn3c(n2)SCC3)c1)c1ccc(Br)o1 | 17 | ? | 0.74µM* | 17% | 29
CN1CCN(C(=O)c2cccc(-c3cc(O)c4ncccc4c3)c2)CC1 | nt | -21 | 10µM* | 10µM* | nt
COC(=O)Cc1csc(Nc2ccc(F)c(Cl)c2)n1 | 21* | ? | 24% | 15% | 30
O=C1CN(C(=O)c2cccc(Br)c2)C(c2ccccc2)c2cc(Cl)ccc2N1 (configuration not stated) | nt | -63* | nt | nt | nt
O=C(C1CC1)N1CCc2cc(Br)cc(S(=O)(=O)Nc3ccc(C(F)(F)F)cc3)c21 | nt | -17 | nt | nt | nt
Nc1nc2c(s1)CC(c1ccccc1)CC2 (configuration not stated) | 15 | ? | 5.2µM* | 21% | 53
CC(C)C(=O)OC1=CN(Cc2ccccc2)S(=O)(=O)c2ccccc21 | nt | -12 | nt | nt | nt
SMILES | CHX counter | HCMV antiviral | Pf growth 96h | Pf growth 48h | Shiga inhibitor
O=C(N/N=C/c1cccnc1)c1ccccc1 | 25* | ? | ? | 31% | 59*
CC(=O)Nc1ccc(NC(=O)c2cc(-c3ccc(C)cc3O)n[nH]2)cc1 | 3 | -10 | ? | ? | 27
Cc1ccc(NC(=O)c2ccc([N+](=O)[O-])o2)c(C)c1 | 38* | -25 | -31% | ? | 80*
Cc1cc(C(=O)NN=C2CCCCCC2)c(C)o1 | 25* | -12 | 40% | -3% | 52*
CCOc1ccc(N(CC(=O)Nc2cccc(OC)c2)S(=O)(=O)c2c(C)noc2C)cc1 | -2 | -62* | 0.83µM* | ? | -16
O=C(O)CCc1ccc(-c2cccs2)o1 | 12 | nt | nt | 3% | 12
CCCCC[C@H](C)N1C[C@@H](COCc2ccccc2)Oc2cc(N3CCC[C@H]3C(N)=O)ccc2S1(=O)=O | nt | -12 | nt | nt | nt
Cc1cc2nccc(-c3ccncc3)n2n1 | -1 | -64* | 34% | 12% | -4
CC1(C)NC(=O)N(CC(=O)OCC(=O)Nc2cccc(S(N)(=O)=O)c2)C1=O | -4 | 17 | 28% | -1% | -8
c1ccc(Nc2nc(-c3ccccc3)ns2)cc1 | 52* | 141 | 203% | 166% | 82*
